Assay results published in PubChem BioAssay AID1159580 (chemical genetic matrix, 2015).
Out of some 5,500 compounds screened, about 2,000 (36%) were called active. About 18% were inconclusive and are not listed. No stated cut-off is given here; in the data, active means normalized growth mostly below about 0.91 (no sharp cut-off); inconclusive means no clear call, values can overlap the other calls; inactive means mostly above about 0.92. This is one part of the list.

Test: chemical genetic growth profiling, strain panel (AID 1159580);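 further: tested at 20 µM; growth read once vehicle control cultures reached saturation at 30 °C; 1 = growth at the plate median or of vehicle wells; lower values mean less growth of the strain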
Settings: growth OD

Measured: normalized growth

Cc1cc(O)cc(O)c1C(=O)O
inactive: S. cerevisiae deletion strains, locus YJR066W, strain TOR1, hits give low values 1.01 | S. cerevisiae deletion strains, locus YJR075W, strain HOC1, hits give low values 1.01 | S. cerevisiae deletion strains, locus YKL009W, strain mrt4, hits give low values 0.964 | S. cerevisiae deletion strains, locus YKL068W, hits give low values 0.992 | S. cerevisiae deletion strains, locus YKL085W, strain MDH1 (second series), hits give low values 1 | S. cerevisiae deletion strains, locus YKL085W, strain MDH1, hits give low values 1 | S. cerevisiae deletion strains, locus YKL160W, strain elf1, hits give low values 0.994 | S. cerevisiae deletion strains, locus YKL190W, strain CNB1, hits give low values 0.978 | S. cerevisiae deletion strains, locus YKR001C, strain vps1, hits give low values 1.01 | S. cerevisiae deletion strains, locus YKR026C, strain gcn3, hits give low values 1.02 | S. cerevisiae deletion strains, locus YKR091W, strain srl3, hits give low values 1.01 | S. cerevisiae deletion strains, locus YLL001W, strain dnm1, hits give low values 0.992 | S. cerevisiae deletion strains, locus YLL026W, hits give low values 1.02 | S. cerevisiae deletion strains, locus YLL041C, strain sdh2, hits give low values 1.03 | S. cerevisiae deletion strains, locus YLR027C, strain aat2, hits give low values 1.03 | S. cerevisiae deletion strains, locus YLR039C, strain RIC1, hits give low values 1.19 | S. cerevisiae deletion strains, locus YLR058C, strain SHM2, hits give low values 1.02 | S. cerevisiae deletion strains, locus YLR102C, strain apc9, hits give low values 1.01 | S. cerevisiae deletion strains, locus YLR113W, strain HOG1, hits give low values 1.09 | S. cerevisiae deletion strains, locus YLR221C, strain rsa3, hits give low values 1.04 | S. cerevisiae deletion strains, locus YLR258W, strain gsy2, hits give low values 1.04 | S. cerevisiae deletion strains, locus YLR262C, strain YPT6 (second series), hits give low values 1.04 | S. cerevisiae deletion strains, locus YLR268W, strain sec22, hits give low values 1.04 | S. cerevisiae deletion strains, locus YLR320W, strain mms22, hits give low values 1.03 | S. cerevisiae deletion strains, locus YLR330W, strain CHS5, hits give low values 1.01 | S. cerevisiae deletion strains, locus YLR342W, strain FKS1 (second series), hits give low values 1.02 | S. cerevisiae deletion strains, locus YLR342W, strain FKS1, hits give low values 1.03 | S. cerevisiae deletion strains, locus YLR357W, strain rsc2, hits give low values 1.01 | S. cerevisiae deletion strains, locus YLR370C, strain arc18, hits give low values 1.01 | S. cerevisiae deletion strains, locus YLR371W, strain rom2, hits give low values 0.987 | S. cerevisiae deletion strains, locus YLR384C, strain iki3, hits give low values 1.03 | S. cerevisiae deletion strains, locus YLR418C, strain cdc73, hits give low values 1.02 | S. cerevisiae deletion strains, locus YML016C, strain PPZ1, hits give low values 1.01 | S. cerevisiae deletion strains, locus YML032C, strain rad52, hits give low values 0.99 | S. cerevisiae deletion strains, locus YML120C, strain ndi1, hits give low values 1.01 | S. cerevisiae deletion strains, locus YML124C, strain tub3, hits give low values 0.989 | S. cerevisiae deletion strains, locus YMR058W, strain fet3, hits give low values 1.03 | S. cerevisiae deletion strains, locus YMR078C, strain ctf18, hits give low values 1 | S. cerevisiae deletion strains, locus YMR125W, strain sto1, hits give low values 1 | S. cerevisiae deletion strains, locus YMR129W, hits give low values 1 | S. cerevisiae deletion strains, locus YMR205C, strain PFK2, hits give low values 1 | S. cerevisiae deletion strains, locus YMR223W, strain ubp8, hits give low values 0.978 | S. cerevisiae deletion strains, locus YMR231W, strain pep5, hits give low values 1.01 | S. cerevisiae deletion strains, locus YMR307W, strain GAS1, hits give low values 1.19 | S. cerevisiae deletion strains, locus YNL067W, strain RPL9B, hits give low values 0.991 | S. cerevisiae deletion strains, locus YNL071W, strain lat1, hits give low values 1.01 | S. cerevisiae deletion strains, locus YNL153C, strain GIM3, hits give low values 0.998 | S. cerevisiae deletion strains, locus YNL183C, strain NPR1, hits give low values 1.01 | S. cerevisiae deletion strains, locus YNL209W, strain ssb2, hits give low values 1 | S. cerevisiae deletion strains, locus YNL233W, strain BNI4, hits give low values 1.04 | S. cerevisiae deletion strains, locus YNL248C, strain rpa49, hits give low values 1.03 | S. cerevisiae deletion strains, locus YNL250W, strain rad50, hits give low values 0.905 | S. cerevisiae deletion strains, locus YNL271C, strain bni1, hits give low values 0.98 | S. cerevisiae deletion strains, locus YNL298W, strain CLA4, hits give low values 1.01 | S. cerevisiae deletion strains, locus YNL307C, strain MCK1, hits give low values 1 | S. cerevisiae deletion strains, locus YNL322C, strain KRE1 (second series), hits give low values 1 | S. cerevisiae deletion strains, locus YNR049C, strain mso1, hits give low values 1.02 | S. cerevisiae deletion strains, locus YNR052C, strain pop2, hits give low values 1 | S. cerevisiae deletion strains, locus YOL012C, strain htz1 0.732 | S. cerevisiae deletion strains, locus YOL147C, strain pex11, hits give low values 0.988 | S. cerevisiae deletion strains, locus YOR001W, strain rrp6, hits give low values 1.02 | S. cerevisiae deletion strains, locus YOR061W, strain CKA2, hits give low values 1.02 | S. cerevisiae deletion strains, locus YOR069W, strain VPS5, hits give low values 1.01 | S. cerevisiae deletion strains, locus YOR070C, strain gyp1, hits give low values 1.02 | S. cerevisiae deletion strains, locus YOR080W, strain dia2, hits give low values 1.02 | S. cerevisiae deletion strains, locus YOR083W, strain WHI5, hits give low values 0.989 | S. cerevisiae deletion strains, locus YOR106W, strain vam3, hits give low values 0.98 | S. cerevisiae deletion strains, locus YOR136W, strain idh2, hits give low values 0.991 | S. cerevisiae deletion strains, locus YOR144C, strain elg1, hits give low values 0.996 | S. cerevisiae deletion strains, locus YOR184W, strain ser1, hits give low values 1.09 | S. cerevisiae deletion strains, locus YOR231W, strain MKK1, hits give low values 1.11 | S. cerevisiae deletion strains, locus YOR265W, strain rbl2, hits give low values 1.01 | S. cerevisiae deletion strains, locus YOR270C, strain vph1, hits give low values 1.07 | S. cerevisiae deletion strains, locus YOR290C, strain snf2, hits give low values 1 | S. cerevisiae deletion strains, locus YOR316C, strain cot1, hits give low values 0.977 | S. cerevisiae deletion strains, locus YPL051W, strain arl3, hits give low values 0.986 | S. cerevisiae deletion strains, locus YPL055C, strain LGE1, hits give low values 1.09 | S. cerevisiae deletion strains, locus YPL078C, strain atp4, hits give low values 0.997 | S. cerevisiae deletion strains, locus YPL106C, strain sse1, hits give low values 0.986 | S. cerevisiae deletion strains, locus YPL240C, strain hsp82, hits give low values 1.01 | S. cerevisiae deletion strains, locus YPL241C, strain CIN2, hits give low values 0.999 | S. cerevisiae deletion strains, locus YPL256C, strain CLN2, hits give low values 1.09 | S. cerevisiae deletion strains, locus YPR119W, strain clb2, hits give low values 0.981 | S. cerevisiae deletion strains, locus YPR141C, strain kar3, hits give low values 0.973 | S. cerevisiae deletion strains, locus YPR163C, strain tif3, hits give low values 1 | S. cerevisiae deletion strains, locus YPR167C, strain met16, hits give low values 0.996 | S. cerevisiae deletion strains, strain wtn01, hits give low values 1.02 | S. cerevisiae strains, strain wild type, hits give low values 1.03
